Screens deposited in PubChem BioAssay by National Center for Advancing Translational Sciences (NCATS).
N370S GC: inhibits or activates N370S mutant glucocerebrosidase | N370S GC spleen homogenate, 4MU-glucoside fluorescence | Potency, µM (doses to about 59.4 µM), actives largely listed as inhibitors | 0.092% of 330,000 active | AID 2101
AT treatment: potential ataxia-telangiectasia treatments restoring KAP-1 phosphorylation | 0.19% of 320,000 active | Potency, µM (top dose mostly 57.5 µM), hits mostly activators | F2112 A-T fibroblasts, KAP-1 phosphorylation AlphaLISA; neocarzinostatin DNA damage 30 min before lysis; also: nearly all actives have a fitted effect of over 45% in size
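ATM-like activity read as KAP-1 phosphorylation via AlphaLISA donor/acceptor antibody pairs after lysis and 6 hr at 25C. Cells were ATM-null patient fibroblasts (F2112, hTERT), dosed 60 min, then exposed to the DSB inducer NCS for 30 min.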
rTrxR1 inhibitor: inhibitors of rat thioredoxin reductase 1; recombinant rTrxR1, NADPH fluorescence consumption, selenite substrate; Potency, µM (top dose mostly 114 µM), most hits filed as inhibitors; 1% of 390,000 active; AID 588453; also: nearly all actives have a fitted effect of over 65% in size
Target sequence (O89049 whole entry, looked up): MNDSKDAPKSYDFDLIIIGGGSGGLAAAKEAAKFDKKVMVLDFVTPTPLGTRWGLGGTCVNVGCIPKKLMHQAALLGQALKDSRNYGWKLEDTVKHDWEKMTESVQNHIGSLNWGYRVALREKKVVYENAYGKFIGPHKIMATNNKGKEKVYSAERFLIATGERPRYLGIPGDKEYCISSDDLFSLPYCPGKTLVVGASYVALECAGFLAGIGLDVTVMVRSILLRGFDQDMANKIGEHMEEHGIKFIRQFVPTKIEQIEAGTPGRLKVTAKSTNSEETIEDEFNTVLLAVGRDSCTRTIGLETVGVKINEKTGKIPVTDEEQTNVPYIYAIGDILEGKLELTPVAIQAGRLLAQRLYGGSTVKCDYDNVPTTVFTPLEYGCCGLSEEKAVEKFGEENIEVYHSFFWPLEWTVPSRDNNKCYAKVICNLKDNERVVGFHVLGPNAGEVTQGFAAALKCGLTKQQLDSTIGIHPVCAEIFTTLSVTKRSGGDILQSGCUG
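Rat TrxR1 (90 nM in the dispensed reagent) was pre-reduced with 400 uM NADPH for 5 min at room temperature, then incubated with compound for 15 min. After 400 uM selenite was added, NADPH fluorescence (Ex 340/Em 450 nm) was followed for 8 min.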
Pin1 inh: blocks the human prolyl isomerase Pin1; Potency, µM (highest dose often 115 µM), hits mostly inhibitors; Q13526; 0.009% of 390,000 active; AID 504891; Pin1 FP peptide displacement, HiFluor488, 10 min; active = well fitted inhibition curve with a large enough effect in the polarisation, with a control signal flat, not every such curve was filed as active; inconclusive = small, poorly fitted or top-dose-only effect, or effect the other way, or a change in a side signal; inactive = no such curve, though single readings can be large or run the other way; the % refers to the polarisation
Target sequence (Q13526 whole entry, looked up): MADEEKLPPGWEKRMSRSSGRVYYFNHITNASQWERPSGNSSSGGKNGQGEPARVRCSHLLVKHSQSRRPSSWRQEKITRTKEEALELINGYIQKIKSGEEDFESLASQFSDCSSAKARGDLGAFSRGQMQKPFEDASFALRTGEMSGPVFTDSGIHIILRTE
pAkt inh: inhibitors of Akt phosphorylation. activity change, % for hits at 50 µM. 0.32% of 360,000 active. Neuro2A IGF-stimulated pAkt S473 HTRF, 20 min; hits give low values; in the data active = activity change below about -80%; inconclusive = mostly about -51% to -80%
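Single-point screen (50 µM final compound) in Neuro2A cells stimulated 20 min with 6 nM IGF at 37 deg C. After lysis, Ser473-phosphorylated Akt read by HTRF (ex 330 nm, em 615/665 nm) as the 665/615 ratio.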
TrxR1 substrate: is turned over as a substrate by rat TrxR1; 0.01% of 390,000 active; AID 588456; Potency, µM (titrated, usually from 114 µM); O89049; purified TrxR1 substrate turnover, NADPH consumption readout; also: nearly all actives have a fitted effect of over 50% in size
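Rat TrxR1, dispensed at 90 nM, was prereduced with 400 uM NADPH (final) for 5 min at ~22 deg C, then incubated with compound 15 min before 400 uM selenite. A first-read NADPH fluorescence drop versus no-compound background flagged substrates.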
A number is an active result; – = inactive; ? = inconclusive; · = no result shown; [ ] = another dose, or the depositor's remark. Hits are enriched below; roughly 1.4% of the tested compounds scored in any of these assays. Unless noted, calls follow the shape of the dose curve; as a rule, active = well fitted curve in the direction sought with a large enough effect; inconclusive = small, poorly fitted or top-dose-only effect, or another doubt; inactive = no such curve, though single readings can be large; an effect the other way counts as inactive or inconclusive.

SMILES	N370S GC	AT treatment	rTrxR1 inhibitor	Pin1 inh	pAkt inh	TrxR1 substrate
CC(=O)C(Sc1nn(C)c(=S)s1)C(=O)Nc1ccccc1 (stereo not given)	–	–	22µM	–	–	–
O=C(NCCc1csc(-c2cccnc2)n1)c1c(F)cccc1F	–	39.8µM	–	–	–	–
CC(I)CCC(C)[n+]1cccc(I)c1 (stereo not given)	·	·	–	·	·	–
CCCn1c(C)cc(/C=C(\C#N)C(=O)OCC(=O)Nc2ccc(OC)c(Cl)c2)c1C	–	–	79.4µM	?	–	–
Cc1cc(C)cc(C(=O)NC(=S)Nc2cccnc2)c1	–	–	45µM	–	–	–
CCOC(=O)N1C(=O)[C@](c2ccc(Cl)cc2)(C(C)C)N1C(=O)OCC	–	–	44.7µM	–	–	–
Cc1ccc(CSc2nnc(-c3ccc(NC(=O)CCc4ccccc4)cc3)n2C)cc1	·	·	–	·	·	–
Clc1ccc2c(NCc3ccco3)ncnc2c1	–	–	–	–	–	–
O=[S+]([O-])(c1cc2ccccc2o1)N1CCN([S+](=O)([O-])c2c(F)cccc2F)CC1	·	·	·	–	·	·
O=S1(=O)Nc2c(ccc3cccnc23)-c2ccccc21	–	–	–	–	–	–
CCOC(=O)C1CCN(c2nc3c(S(=O)(=O)c4ccccc4)nnn3c3ccsc23)CC1	·	·	–	–	·	–
COc1cccc(CNC(=O)C2CCN(S(=O)(=O)c3ccc4c(c3)CCCN4C(C)=O)CC2)c1	·	·	–	–	·	–
CNc1ccccc(C(=O)/C=C/c2ccccc2OC)c1=O	–	–	8.9µM	?	–	–
COc1ccc(-c2nc3n(n2)C(=O)CC(c2ccco2)S3)cc1 (stereo not given)	–	·	14µM	–	–	–
Cc1ccc(N2C(=O)CC(Sc3cccs3)C2=O)cc1 (stereo not given)	–	–	79µM	–	–	–
Cc1nn2c(=O)cc(COC(=O)c3ccc(NC(=O)CCc4ccccc4)cc3)nc2s1	·	·	–	–	·	–
Cn1c(Sc2nc3ccccc3n2C)nc2ccccc21	–	20µM	–	–	–	–
COc1ccc(C(=O)N/N=C/c2ccc(N3CCOCC3)s2)cc1OC	·	–	–	–	–	–
NS(=O)(=O)c1ccc(NC(=S)Nc2ccn(Cc3cccc4ccccc34)n2)cc1	–	–	13µM	–	–	–
C#CCOCCOCCOCCNc1nc(N2CCN(C(=O)CCCCCCCCCCNC(=O)Cn3cc(C[C@@H](C)O)nn3)CC2)nc(N2CCN(C(=O)CCCCCCCCCCNC(=O)[C@H](CCCCN)n3cc(C[C@@H](C)CC)nn3)CC2)n1	22.4µM	–	–	–	–	–
CC(=O)N1c2ccccc2CC1C(=O)N1CCN(c2ccccc2)CC1 (stereo not given)	·	·	–	–	·	–
S=c1[nH]nc(C2CCCCC2)n1/N=C/c1ccc(Cl)cc1	–	–	–	?	–	–
O=C(N/N=C\c1ccccc1)c1cccc(C(=O)N/N=C\c2ccccc2)n1	·	·	–	–	–	–
Cc1ccc2ncnc(NCc3ccco3)c2c1	·	·	79µM	–	·	–
COc1ccc(-c2ccc(-c3noc(C(C)C)n3)c(OC)n2)cc1	–	14µM	?	–	–	–
SMILES	N370S GC	AT treatment	rTrxR1 inhibitor	Pin1 inh	pAkt inh	TrxR1 substrate
Cc1ccccc1Nc1nc(NCc2ccco2)c2ccccc2n1	20µM	–	–	–	–	–
CC1(C)COC(c2ccc(F)c([N+](=O)[O-])c2)=N1	–	–	18µM	–	–	–
O=C(Nc1ccc(N2CCCC2)cc1)C(Cl)c1ccccc1 (stereo not given)	–	–	16µM	–	–	–
Cc1ccc2nc(NC(=O)CN(C)S(=O)(=O)c3cccc4nsnc34)sc2c1	?	–	–	–	-101%	–
CCCC(O)(c1ccc(CC)cc1)C(CN1CCOCC1)c1ccccc1 (stereo not given)	–	31.6µM	–	–	–	–
CCOc1ccc(CCNC(=O)COC(=O)/C=C/c2ccco2)cc1OCC	–	–	?	–	–	–
Cc1ccc(-c2cc3ncc(C(=O)c4cc([N+](=O)[O-])ccc4O)cn3n2)cc1	·	·	?	–	·	–
N=c1n(CC(=O)c2ccc(Br)cc2)c2ccccc2n1Cc1ccccc1	·	22.4µM	–	–	–	–
COc1ccc(C(=O)c2ccc(OC)c(Br)c2)cc1Br	–	–	39.8µM	–	–	–
Cc1ccc(/C=N/NC(=O)c2csc(C)c2)o1	–	–	–	–	–	–
Cc1ccc(-n2ncc(C(=O)NCCc3ccsc3)c2C2CCN(C(=O)OC(C)(C)C)CC2)cc1C	·	·	–	–	·	–
Nc1ncc(S(=O)(=O)NCc2cccc(Cl)c2)cn1	·	·	–	–	·	–
CC(=O)c1ccc(-n2c(CCC(=O)O)ccc2-c2ccccc2)cc1	–	–	?	–	–	–
O=C(C1CCN(c2nc(-c3ccc(Br)cc3)cs2)CC1)N1CCOCC1	·	·	·	–	·	·
O=C(NCc1ccc2c(c1)OCO2)c1cc2c(s1)CSC2	–	–	–	–	–	–
O=C(NCCO)Nc1ccc2nc(-c3ccco3)c(-c3ccco3)nc2c1	–	–	·	·	·	·
Cc1cccc(C(=O)N=c2c(C#N)cc3c(=O)n4cccc(C)c4nc3n2Cc2ccco2)c1	?	–	6.3µM	?	–	–
O=C1NC(=S)S/C1=C/c1ccc(N2CCOCC2)o1	–	·	12.6µM	?	–	–
CCc1[nH]c(=O)[nH]c1C(C)S(=O)(=O)c1ccc(C)cc1 (stereo not given)	–	–	1.1µM	–	–	–
CC(=O)c1c(C)c(C)c2n1CCn1c(C)ccc1-2	–	–	25µM	?	–	–
Cc1ccc(CNC(=O)c2ccc(Cn3nc(C)c(Cl)c3C)o2)cc1	–	–	39.8µM	–	·	–
Cc1ccc2nc3c(nc2c1C)C(O)=C3O	–	–	8.91µM	–	–	–
O=C(Nc1sc2c(c1C(=O)Nc1ccccc1)CCC2)c1ccc(Br)cc1	·	·	56µM	–	·	–
Cc1[nH]nc2c1C(=O)CC(C)(C)C2	–	–	–	–	-110.2%	–
COC(=O)N1C(=O)[C@](c2ccccc2)(C(C)C)N1C(=O)OC	?	–	?	–	–	–
O=S(=O)(Nc1ccc(-c2nc3cccnc3s2)cc1)c1ccccc1F	?	16µM	–	–	–	–
COc1ccccc1C=CC(=O)C=Cc1ccccc1OC	·	·	–[11.4 µM]	–	–	–
COC(=O)C1=CN(C(C)C)C=C(C(=O)OC)C1c1cc(Br)c(OC)c(OC)c1	–	20µM	–	–	–	–
COc1cc(OC)c(OC)cc1/C=C/c1nc2ccccc2o1	·	·	–	·	·	–
